Reference: PubChem BioAssay (NCI)
The panel holds about 83,000 compounds, 20% with a hit somewhere; the sample as a whole holds those more often.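 The endpoint reported here, percent growth, reads 100 for growth as untreated, 0 for no net growth and -100 for all cells dead.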 Values without a mark were called inactive. The calls were made as follows: active = growth percent below 10; inactive = the rest.

Tested on: T-47D breast
Assay: NCI-60 one-dose screen, 48 h (100 = growth as untreated, 0 = no growth, -100 = all killed)
Settings: 10 µM unless noted

First: CC(=O)Nc1cc(F)cc(-c2ccc3[nH]cc(-c4ccccc4)c3n2)c1
Second: Fc1ccc(-c2nc(C(Cl)Cl)nc3cc(-c4ccccc4)nn23)cc1
The growth of the first is lower: 26.8% for the first, 44.3% for the second.

First: COc1ccc(NC2=C(Cl)C(=O)C(C)=C(C)C2=O)cc1OC
Second: C/C(=C(/c1ccc(Cl)cc1)c1ccc(OCCN)cc1)c1ccc(C)cc1
The growth of the first is lower: 23.5% for the first, 96.8% for the second.

Compared with `O=C1[C@H]2Cc3c([nH]c4ccccc34)[C@@H](c3ccc(Br)cc3)N2C(=O)CN1C1CCN(Cc2ccccc2)CC1`, `Cn1c(SCC(=O)c2cccs2)nc2ccccc2c1=O` is higher in growth: 19.3% for the first, 54.2% for the second.

Compound `C=CCSc1ccc2c(c1)C(N1CCNCC1)=Nc1ccccc1O2` has a growth of 71.3% [8.25 µM].
